Experimental data as given in the supplement of paper PMC3334620.
Over roughly 33,000 sequences, “E-score (-0.5 to 0.5)” has its median near -0.054; the highest 2% begin near 0.35. The list comes from a sample in which the highest values are over-represented; it also holds similar and randomly drawn sequences.

Biological target: T1, Stb5 (UniProt P38699)
T1 sequence: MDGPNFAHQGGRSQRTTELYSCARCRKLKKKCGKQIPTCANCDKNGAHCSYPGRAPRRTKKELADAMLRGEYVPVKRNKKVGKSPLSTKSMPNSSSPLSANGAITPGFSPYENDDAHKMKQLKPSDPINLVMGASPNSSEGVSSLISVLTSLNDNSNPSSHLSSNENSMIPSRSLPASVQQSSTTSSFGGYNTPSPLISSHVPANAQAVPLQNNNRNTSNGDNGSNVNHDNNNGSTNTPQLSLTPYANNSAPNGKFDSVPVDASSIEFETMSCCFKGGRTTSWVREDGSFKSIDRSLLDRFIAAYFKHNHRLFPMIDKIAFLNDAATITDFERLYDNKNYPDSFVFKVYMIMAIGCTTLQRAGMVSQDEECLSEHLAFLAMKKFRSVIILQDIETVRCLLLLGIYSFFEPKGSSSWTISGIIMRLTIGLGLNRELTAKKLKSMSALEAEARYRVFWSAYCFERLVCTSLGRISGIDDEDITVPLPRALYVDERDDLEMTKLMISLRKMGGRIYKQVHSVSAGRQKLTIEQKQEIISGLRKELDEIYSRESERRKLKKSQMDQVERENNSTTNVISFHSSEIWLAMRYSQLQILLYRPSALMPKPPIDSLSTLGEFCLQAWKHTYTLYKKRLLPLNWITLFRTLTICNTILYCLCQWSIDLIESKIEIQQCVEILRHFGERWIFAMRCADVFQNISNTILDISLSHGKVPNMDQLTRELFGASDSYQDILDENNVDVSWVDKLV
Test: PBM E-score (8-mer binding enrichment) (E-score (-0.5 to 0.5)); higher = stronger / more preferred TF binding
Settings: protein concentration: 200 nM; construct: GST-full length
Method: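 Universal 'all 10-mer' protein binding microarrays (Agilent AMADID 015681) probed with GST-tagged S. cerevisiae TFs (full-length or DBD) made by in vitro transcription/translation (PURExpress), about 100-200 nM. Bound TF was detected with fluorescent anti-GST. Each ungapped 8-mer (which stands for itself and its reverse complement) is scored by the PBM enrichment score (E-score), a modified Wilcoxon-Mann-Whitney statistic from -0.5 to +0.5, computed with the Universal PBM Analysis Suite. Scale: above 0.35 generally sequence-specific binding.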

Sequence	PBM E-score
AGGGCTTA	0.12
GCGGGCAA	0.171
TGGACCCA	-0.218
CTCGGAGA	0.136
CCATACCG	0.202
ATAGCCAC	-0.171
GCCCCCCC	-0.161
CGGCGTCA	0.384
ACCCCCGG	0.336
AGTTTCTG	-0.117
ATAATGAA	-0.076
CGGTATAG	0.179
ATTATCTA	-0.0957
GCCACCGC	0.335
AGTCGGAA	0.221
ATAAAGAG	-0.0867
ACGTTGAA	-0.0556
AGGCAGTA	-0.205
ATCTCATA	-0.186
CGACACCG	0.371
CGGCGCGC	0.275
ACGAGAAA	-0.0778
GGCTTCTA	-0.04
CGGCTCTC	-0.0773
AGATCAAC	-0.251

Sequence	PBM E-score
ACACACCT	-0.0405
CGCGTCTC	0.0131
CCCGCACG	0.325
CGGCTTCA	0.259
GGGATTTA	0.351
AACCACCA	-0.124
AGGCGGCC	0.235
CAATTGTC	-0.0888
CTAAGTCC	0.245
GCCGGACC	0.281
GGCGGAAC	0.25
CACTGCAA	-0.139
ACGGTGTG	0.288
ACCGGGTC	0.19
AAGGCCCA	-0.17
GACCGACC	0.308
CGGTGAAA	0.41
CATCCGAC	0.288
ACGGGGCT	0.366
AATCCCGA	0.394
AGCGGGAG	0.0448
ACCCTGCG	-0.165
ACCCCGCG	0.367
CCTCCGCC	0.223
CGGGGTAA	0.424

Sequence	PBM E-score
ACCTGGAG	-0.133
GAGCCCGA	0.264
GACACCAA	-0.124
GCCTCACA	-0.212
ATTTATTG	-0.0662
AGGGTCTA	-0.0622
CGTAGTAC	0.0304
ATAGCCCA	-0.245
AGTGCCGG	0.407
AGCCGACG	0.232
AGCGGTTC	0.0808
CAACCCCA	-0.221
CAAACGCC	0.243
AAAATATT	0.114
GTCACCGA	0.285
AGACACCG	0.436
ATTTGCAC	-0.273
AACCGCGA	0.272
AAGGCCGC	0.441
CCGCATTA	0.243
AGGGCAGG	-0.205
ACCGCCGG	0.414
GACCAAAC	-0.0734
ACCGACCC	0.361
AACATCGC	0.0424

Sequence	PBM E-score
GGGGAGTA	0.0545
AAATACCC	0.279
AATGCCCT	-0.168
AGGTCCAG	-0.156
CTTTAGCA	0.133
TATCCCGA	0.18
GCGGGGGA	0.261
CGCTGTTA	0.445
ACCCGACC	0.279
AAATGCCG	0.435
AATATCCA	-0.00669
ATAAGCCC	0.406
ACTCGTCA	-0.163
GGCCGACA	0.327
AGTCCGGA	0.39
ATAGCACA	-0.124
AACAGCGG	0.366
CAGCGGCA	0.198
ACGGTGTC	0.408
ACCGGCGT	0.365
TCGCCCCA	-0.317
CTCTACCC	-0.316
CGTCCGAC	0.281
ACGGGGAT	0.415
ATAAGGCC	0.359

Sequence	PBM E-score
CGGGAGTA	0.417
CGGCAGTA	0.4
ATCTTGGG	-0.145
CTAAGCCC	0.324
CGCCGTTC	0.306
CCCGACAC	0.34
AAACCGAT	0.121
AAGTGAAC	-0.129
GAATCGAA	-0.175
TAGAACAA	-0.15
CGCATTGC	-0.0359
GACAACTA	-0.06
AGGAGACA	-0.131
TCAGTTCA	-0.229
CGGTCGGC	0.352
CACCGCCG	0.405
ACACCGCC	0.459
AGCATGGC	-0.178
CCATGACG	0.0201
ACCCCGTC	0.381
ATACCAAT	-0.00644
CCTGCCCC	0.0235
ACGGTGCA	0.127
CGAATAGC	0.0153
CGTGCCGA	0.212

Sequence	PBM E-score
AACTCCGT	0.444
CCACCGGG	0.26
ATGCCCAA	-0.116
GTCGGTCA	0.259
GAACCGGC	0.213
GACCGCTA	0.359
CATTTTAG	0.189
TAGTCGGA	0.355
GCCGACCC	0.267
GGACTCAC	0.0404
ATTTAGAG	-0.138
AGGGAGCG	-0.0929
AAGAACTA	-0.0107
CGGAGGGC	-0.0349
GCGATTCA	0.00506
CGGTGCCC	0.27
GCGCCGTA	0.253
AACCGTCG	0.212
ACGGGGTA	0.248
CGGTGTGA	0.441
ACGGTGAG	0.141
AACTTCAC	-0.293
AGGGAGTA	-0.109
CAGTCCCG	0.192
CTGACCGA	-0.0342

Sequence	PBM E-score
AATGTCCA	-0.0901
ATTATCCG	0.359
AGGCGTCA	-0.0617
TGGCGCCA	0.0517
GTCCGTTA	0.355
AACGGACT	0.38
CGGGGATA	0.478
AACGCCGC	0.448
CTGAAATA	-0.0506
ATCACCTG	0.0314
CCCGCCGG	0.39
GGGGGAAA	0.165
CTCCCCGC	0.248
GAAGGGGC	-0.11
AGACGCCC	0.0667
ATAGAATA	-0.0414
CTCTCCGC	0.0985
AACGCCGG	0.44
CGGTAATC	0.25
CCAAGCAG	-0.122
GAAGGTCA	-0.15
ACCAAAAG	-0.113
AGTGCCGA	0.387
AAGACCGG	0.418
ACTTACCG	0.195

Sequence	PBM E-score
GTCGGAGA	0.373
GGGCGGTA	0.346
AAAATCCG	0.345
ACCGAACG	0.308
AAACGAAG	-0.0773
GAGAAAGC	0.0247
ATGCACTA	-0.0627
GACGGTGA	0.325
ACGCTGCT	-0.0899
CAAACACA	-0.126
ATAGAGTG	-0.054
ATGCCGAC	0.386
CGTCTAAC	0.0919
CGACCAGC	0.128
CCCCGATC	0.374
AACACCCT	-0.128
ATCCCGAG	0.161
ACCCCCCT	-0.245
AAGGACCG	0.383
CCACCGGC	0.322
CTACTCCC	-0.0111
GAGTCCGC	0.371
CCATCGGG	0.262
CAGCTGTC	-0.31
ACTCTACG	-0.241

Sequence	PBM E-score
CATCCCGA	0.1
AGGAAGTA	0.0105
AGCACCTC	-0.163
ATCGCCGC	0.385
ACCCCTAC	-0.171
AGGGGGAC	-0.248
AGTCCGTC	0.389
ATGTGGTA	-0.222
GTTACCGA	0.197
AATCATTG	-0.314
CCTCGGTA	0.223
AATCGGGC	0.209
GAGTAGCC	-0.178
AGAGAACC	-0.125
AGCATCGC	0.0104
CGCGATCC	0.0632
ACTCTGTG	-0.0679
CACCGGCA	0.377
TACCGACA	0.356
CTGATAGA	-0.0917
